Measured values from PubChem BioAssay AID1159580 (chemical genetic matrix, 2015).
Among all 5,500 compounds or so, about 2,000 (36%) were called active. Another 18% or so got no clear call; they are omitted. Cut-off read from the data, not from the text of the source: active = normalized growth mostly below about 0.91 (no sharp cut-off); inconclusive = no clear call, values can overlap the other calls; inactive = mostly above about 0.92. The list shows a part of the results.

Test: chemical genetic growth profiling, strain panel (AID 1159580);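 note: tested at 20 µM; growth read once vehicle control cultures reached saturation at 30 °C; 1 = growth at the plate median or of vehicle wells; lower values mean less growth of the strain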
Details: growth OD

Measured: normalized growth

CC(=O)OCC[C@H](C)CCC=C(C)C
inactive: S. cerevisiae deletion strains, locus YJR043C, strain POL32, stronger effect = lower value 1.01 | S. cerevisiae deletion strains, locus YJR066W, strain TOR1, stronger effect = lower value 0.979 | S. cerevisiae deletion strains, locus YKL009W, strain mrt4, stronger effect = lower value 1.01 | S. cerevisiae deletion strains, locus YKL068W, stronger effect = lower value 1.03 | S. cerevisiae deletion strains, locus YKL085W, strain MDH1 (second series), stronger effect = lower value 1.01 | S. cerevisiae deletion strains, locus YKL085W, strain MDH1, stronger effect = lower value 1.01 | S. cerevisiae deletion strains, locus YKL160W, strain elf1, stronger effect = lower value 0.978 | S. cerevisiae deletion strains, locus YKL190W, strain CNB1, stronger effect = lower value 1.01 | S. cerevisiae deletion strains, locus YKR001C, strain vps1, stronger effect = lower value 1.03 | S. cerevisiae deletion strains, locus YKR026C, strain gcn3, stronger effect = lower value 0.994 | S. cerevisiae deletion strains, locus YKR091W, strain srl3, stronger effect = lower value 0.986 | S. cerevisiae deletion strains, locus YLL001W, strain dnm1, stronger effect = lower value 1.03 | S. cerevisiae deletion strains, locus YLL026W, stronger effect = lower value 1.03 | S. cerevisiae deletion strains, locus YLL041C, strain sdh2, stronger effect = lower value 1.02 | S. cerevisiae deletion strains, locus YLR027C, strain aat2, stronger effect = lower value 1.02 | S. cerevisiae deletion strains, locus YLR039C, strain RIC1, stronger effect = lower value 1.08 | S. cerevisiae deletion strains, locus YLR058C, strain SHM2, stronger effect = lower value 1.02 | S. cerevisiae deletion strains, locus YLR102C, strain apc9, stronger effect = lower value 1.02 | S. cerevisiae deletion strains, locus YLR113W, strain HOG1, stronger effect = lower value 1.05 | S. cerevisiae deletion strains, locus YLR221C, strain rsa3, stronger effect = lower value 1.04 | S. cerevisiae deletion strains, locus YLR258W, strain gsy2, stronger effect = lower value 1.03 | S. cerevisiae deletion strains, locus YLR262C, strain YPT6 (second series), stronger effect = lower value 0.991 | S. cerevisiae deletion strains, locus YLR262C, strain YPT6, stronger effect = lower value 1.09 | S. cerevisiae deletion strains, locus YLR268W, strain sec22, stronger effect = lower value 1.03 | S. cerevisiae deletion strains, locus YLR320W, strain mms22, stronger effect = lower value 1 | S. cerevisiae deletion strains, locus YLR330W, strain CHS5, stronger effect = lower value 1 | S. cerevisiae deletion strains, locus YLR342W, strain FKS1 (second series), stronger effect = lower value 1.01 | S. cerevisiae deletion strains, locus YLR342W, strain FKS1, stronger effect = lower value 0.975 | S. cerevisiae deletion strains, locus YLR357W, strain rsc2, stronger effect = lower value 0.981 | S. cerevisiae deletion strains, locus YLR370C, strain arc18, stronger effect = lower value 0.996 | S. cerevisiae deletion strains, locus YLR371W, strain rom2, stronger effect = lower value 1.02 | S. cerevisiae deletion strains, locus YLR384C, strain iki3, stronger effect = lower value 0.971 | S. cerevisiae deletion strains, locus YLR418C, strain cdc73, stronger effect = lower value 1.02 | S. cerevisiae deletion strains, locus YML016C, strain PPZ1, stronger effect = lower value 1.02 | S. cerevisiae deletion strains, locus YML032C, strain rad52, stronger effect = lower value 1.03 | S. cerevisiae deletion strains, locus YML120C, strain ndi1, stronger effect = lower value 0.988 | S. cerevisiae deletion strains, locus YML124C, strain tub3, stronger effect = lower value 1.02 | S. cerevisiae deletion strains, locus YMR058W, strain fet3, stronger effect = lower value 0.989 | S. cerevisiae deletion strains, locus YMR078C, strain ctf18, stronger effect = lower value 1.04 | S. cerevisiae deletion strains, locus YMR125W, strain sto1, stronger effect = lower value 0.985 | S. cerevisiae deletion strains, locus YMR129W, stronger effect = lower value 0.985 | S. cerevisiae deletion strains, locus YMR205C, strain PFK2, stronger effect = lower value 1.01 | S. cerevisiae deletion strains, locus YMR223W, strain ubp8, stronger effect = lower value 1.04 | S. cerevisiae deletion strains, locus YMR231W, strain pep5, stronger effect = lower value 0.983 | S. cerevisiae deletion strains, locus YMR307W, strain GAS1, stronger effect = lower value 1.05 | S. cerevisiae deletion strains, locus YNL067W, strain RPL9B, stronger effect = lower value 1.02 | S. cerevisiae deletion strains, locus YNL071W, strain lat1, stronger effect = lower value 0.989 | S. cerevisiae deletion strains, locus YNL153C, strain GIM3, stronger effect = lower value 1.01 | S. cerevisiae deletion strains, locus YNL183C, strain NPR1, stronger effect = lower value 0.991 | S. cerevisiae deletion strains, locus YNL209W, strain ssb2, stronger effect = lower value 0.979 | S. cerevisiae deletion strains, locus YNL233W, strain BNI4, stronger effect = lower value 1.01 | S. cerevisiae deletion strains, locus YNL248C, strain rpa49, stronger effect = lower value 0.984 | S. cerevisiae deletion strains, locus YNL250W, strain rad50, stronger effect = lower value 1.03 | S. cerevisiae deletion strains, locus YNL271C, strain bni1, stronger effect = lower value 1.02 | S. cerevisiae deletion strains, locus YNL298W, strain CLA4, stronger effect = lower value 1.05 | S. cerevisiae deletion strains, locus YNL307C, strain MCK1, stronger effect = lower value 1.04 | S. cerevisiae deletion strains, locus YNL322C, strain KRE1 (second series), stronger effect = lower value 0.974 | S. cerevisiae deletion strains, locus YNL322C, strain KRE1, stronger effect = lower value 1.01 | S. cerevisiae deletion strains, locus YNR049C, strain mso1, stronger effect = lower value 0.996 | S. cerevisiae deletion strains, locus YNR052C, strain pop2, stronger effect = lower value 1.01 | S. cerevisiae deletion strains, locus YOL012C, strain htz1 1.25 | S. cerevisiae deletion strains, locus YOL147C, strain pex11, stronger effect = lower value 1.03 | S. cerevisiae deletion strains, locus YOR001W, strain rrp6, stronger effect = lower value 1.02 | S. cerevisiae deletion strains, locus YOR061W, strain CKA2, stronger effect = lower value 1.01 | S. cerevisiae deletion strains, locus YOR069W, strain VPS5, stronger effect = lower value 1 | S. cerevisiae deletion strains, locus YOR070C, strain gyp1, stronger effect = lower value 0.994 | S. cerevisiae deletion strains, locus YOR080W, strain dia2, stronger effect = lower value 0.968 | S. cerevisiae deletion strains, locus YOR083W, strain WHI5, stronger effect = lower value 0.972 | S. cerevisiae deletion strains, locus YOR106W, strain vam3, stronger effect = lower value 0.971 | S. cerevisiae deletion strains, locus YOR136W, strain idh2, stronger effect = lower value 1.02 | S. cerevisiae deletion strains, locus YOR144C, strain elg1, stronger effect = lower value 1.03 | S. cerevisiae deletion strains, locus YOR184W, strain ser1, stronger effect = lower value 1.02 | S. cerevisiae deletion strains, locus YOR231W, strain MKK1, stronger effect = lower value 1.06 | S. cerevisiae deletion strains, locus YOR265W, strain rbl2, stronger effect = lower value 0.995 | S. cerevisiae deletion strains, locus YOR270C, strain vph1, stronger effect = lower value 1.03 | S. cerevisiae deletion strains, locus YOR290C, strain snf2, stronger effect = lower value 0.997 | S. cerevisiae deletion strains, locus YOR316C, strain cot1, stronger effect = lower value 1.02 | S. cerevisiae deletion strains, locus YPL051W, strain arl3, stronger effect = lower value 0.99 | S. cerevisiae deletion strains, locus YPL078C, strain atp4, stronger effect = lower value 0.967 | S. cerevisiae deletion strains, locus YPL106C, strain sse1, stronger effect = lower value 0.949 | S. cerevisiae deletion strains, locus YPL240C, strain hsp82, stronger effect = lower value 0.99 | S. cerevisiae deletion strains, locus YPL256C, strain CLN2, stronger effect = lower value 0.997 | S. cerevisiae deletion strains, locus YPR119W, strain clb2, stronger effect = lower value 1.02 | S. cerevisiae deletion strains, locus YPR141C, strain kar3, stronger effect = lower value 1.03 | S. cerevisiae deletion strains, locus YPR163C, strain tif3, stronger effect = lower value 1.02 | S. cerevisiae deletion strains, locus YPR167C, strain met16, stronger effect = lower value 1.02 | S. cerevisiae deletion strains, strain wtn01, stronger effect = lower value 1.02 | S. cerevisiae strains, strain wild type, stronger effect = lower value 1
